The results in this text go back to ChEMBL document CHEMBL1157539, “Thousands of chemical starting points for antimalarial lead identification” (Nature, 2010).

Holding throughout (format): functional
Experiment [1] relates to Plasmodium falciparum. The experiment is described as follows: GSK_TCMDC: Inhibition of Plasmodium falciparum 3D7 in whole red blood cells, using parasite LDH activity as an index of growth. Test compounds present at 2uM.
Experiment [2] deals with Plasmodium falciparum. The experiment can be described thus: GSK_TCMDC: Inhibition of Plasmodium falciparum Dd2 in whole red blood cells, using parasite LDH activity as an index of growth. Test compounds present at 2uM.
Experiment [3] deals with HepG2. The experiment can be described thus: GSK_TCMDC: Percent inhibition of human HepG2 cell line. Test compounds present at 10uM.

By Inhibition is commonly meant the relative decrease from the control value, in per cent.

Regarding `O=c1nc(NCCCCCN2CCC(c3c[nH]c4ccccc34)CC2)[nH]cc1Cc1ccc(Cl)c(Cl)c1`, the Inhibition in experiment [1] is 94%; in experiment [2], 8%; in experiment [3], 21%.
As for `CC(C)(CNC(=O)C1CCN(CCOc2ccc(Cl)cc2)CC1)c1nc(-c2ccc(Cl)c(O)c2)c(-c2ccncc2)[nH]1.Cl`, the Inhibition is given as 100% in experiment [1], 5% in experiment [2] and 40% in experiment [3].
Take `Cl.O=C(NC1CCC(CCN2Cc3ccc(Br)cc3C2)CC1)c1cccc(-c2cccnc2)c1` (stereo not given): the Inhibition was found to be 99% in experiment [1], 73% in experiment [2] and 14% in experiment [3].
Consider `COc1ccc2nccc([C@@H](O)CN3CCC(NC(=O)/C=C/c4cc(F)cc(NC(C)=O)c4)CC3)c2c1`, for which the Inhibition in experiment [1] was determined as 97%; in experiment [2] it was 49%; in experiment [3], 7%.
Consider `CCc1ccc(-c2nc3cc(NC(=O)c4cc([N+](=O)[O-])cc([N+](=O)[O-])c4)ccc3o2)cc1`, for which the Inhibition in experiment [1] worked out at 93%; in experiment [2], 12%; in experiment [3] it was 12%.
As to `CS(=O)(=O)c1ccc(CNCc2ccc(-c3cccc(-c4nc5ccccc5[nH]4)c3)cc2)cc1.O=C(O)C(F)(F)F`, the results for the Inhibition in experiment [1], in experiment [2] and in experiment [3] were 100%, 88% and 17%, respectively.
Take `Cc1ccc(NC(=O)Nc2ccccc2)cc1-c1ccc(C(=O)Nc2ccncc2)cc1`: the Inhibition worked out at 99% in experiment [1], 52% in experiment [2] and 67% in experiment [3].
As for `O=C(Cc1cn(-c2ccccc2)nc1-c1ccc(Cl)cc1)Nc1nccs1`, the Inhibition in experiment [1] came to 88%; in experiment [2] it was 8%; in experiment [3], 9%.
For `O=C(/C=C/c1ccc(Cl)c(Cl)c1)NCCCCCN1CCCC(CCCNC(=O)Nc2ccc(C(F)(F)F)cc2)C1` (stereo not given), the Inhibition is reported as 100% in experiment [1], 48% in experiment [2] and 58% in experiment [3].
With `Cc1sc2nc(CSc3ccccc3)nc(N3CCN(CC(=O)NC4CC4)CC3)c2c1C`, the Inhibition came out at 96% in experiment [1], 95% in experiment [2] and 2% in experiment [3].
